The panel holds about 79,000 compounds, 15% with a hit somewhere; the sample as a whole holds those more often. No stated cut-off is given here; in the data, active means growth inhibition above about 70%; inactive means the rest.
Key:
[1] = NCI Yeast Anticancer Drug Screen. Data for the rad50 strain (AID 155);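 further: 0% = growth of vehicle-only cultures of the same strain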; conditions: S. cerevisiae rad50 strain growth inhibition; at 50.0 µM; active compounds read high
Procedure, shortened: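 Genetically altered yeast (DNA repair pathway); compound treatment; growth inhibition vs vehicle ctrl.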

[2] = NCI Yeast Anticancer Drug Screen. Data for the mec2-1 strain (AID 157); conditions: S. cerevisiae mec2-1 strain, at 50.0 µM, active compounds read high
Procedure, shortened: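 mec2-1 yeast strain, carrying an alteration in DNA damage repair or cell cycle control, was exposed to compounds; growth inhibition was measured relative to vehicle-treated controls.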

[3] = NCI Yeast Anticancer Drug Screen. Data for the sgs1 mgt1 strain (AID 161);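 further: 0% = growth of cultures given vehicle only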; conditions: S. cerevisiae sgs1 mgt1 strain, at 50.0 µM, active compounds read high
Procedure, shortened: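 Growth of a repair-deficient yeast mutant was monitored after compound treatment and expressed as inhibition relative to vehicle-treated cultures.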

[4] = NCI Yeast Anticancer Drug Screen. Data for the cln2 rad14 strain (AID 165);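 further: 0% = growth equal to vehicle treated cultures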; conditions: S. cerevisiae cln2 rad14 strain, at 50.0 µM, active compounds read high
Procedure, shortened: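 Yeast carrying cln2 and rad14 alterations (cell cycle control and DNA damage repair) were exposed to compounds. Growth inhibition was measured against vehicle-treated controls.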

[5] = NCI Yeast Anticancer Drug Screen. Data for the bub3 strain (AID 167); conditions: S. cerevisiae bub3 mutant strain, at 50.0 µM, active compounds read high
Procedure, shortened: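 Yeast carrying a defined mutation is treated with each compound, and growth is compared with that of vehicle-exposed cells to give inhibition.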

[6] = NCI Yeast Anticancer Drug Screen. Data for the mlh1 rad18 strain (AID 175); conditions: S. cerevisiae mlh1 rad18 strain growth inhibition; at 50.0 µM; active compounds read high
Procedure, shortened: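 Growth inhibition of the yeast strain was measured after compound exposure and expressed relative to vehicle-treated controls. The strain carries defined defects in DNA damage repair.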

Measured: growth inhibition

C=CCCCCCCCCC(=O)N/N=C/c1ccc(NC(C)=O)cc1
inactive: [1] 10.2% | [2] 6.55% | [3] 7.1% | [4] 3% | [5] 11.8% | [6] 7.1%

Cc1ccccc1NC(=O)CSC#N
inactive: [1] 10.2% | [2] 7.35% | [3] 1.7% | [4] 20.1% | [5] -12.6% | [6] 8.75%

COc1ccc(NC(=O)Oc2ccc(C#N)cc2)cc1
inactive: [1] -1.3% | [2] -16.1% | [3] 5.5% | [4] 8.3% | [5] 10.4% | [6] -1.55%

O=C(NN1C(=O)CSC1c1ccccc1F)c1ccncc1 (stereo unspecified)
inactive: [1] 11.2% | [2] 6.25% | [3] 21.6% | [4] 7.7% | [5] 11.9% | [6] 19.5%

O=C(C[n+]1cccc2ccccc21)c1ccc(F)cc1
inactive: [1] -0.05% | [2] -10.3% | [3] 18.1% | [4] 17% | [5] 10.2% | [6] -3%

c1nnc2c3c4c(sc3ncn12)CCCC4
inactive: [1] 0.4% | [2] -5.05% | [3] 2.4% | [4] -24.7% | [5] -0.1% | [6] 4.55%

O=C(O)CCSSCCC(=O)O
inactive: [1] 7.25% | [2] 6.5% | [3] 10.8% | [4] -1.65% | [5] -4.1% | [6] 10.8%

COC(=O)CCCCCCC/C=N/Nc1ccc([N+](=O)[O-])cc1[N+](=O)[O-]
inactive: [1] 6.9% | [2] 22% | [3] 4.7% | [4] 8.85% | [5] 7.3% | [6] 17.4%

Cc1ccc(-n2cnc3sc4c(c3c2=O)CCCC4)cc1
inactive: [1] -12.2% | [2] -10.7% | [3] 0.7% | [4] -9.7% | [5] -7.65% | [6] -16.5%

COc1cc(C(=O)Nc2c3ccccc3nc3ccccc23)cc(OC)c1OC
inactive: [1] -19.9% | [2] -4.55% | [3] 7.8% | [4] -23.6% | [5] -3.3% | [6] -14.6%

Nc1cccc(S(=O)(=O)Nc2ccccc2)c1
inactive: [1] 19.6% | [2] 25.6% | [3] 1.55% | [4] -6.6% | [5] 0.65% | [6] 10%

COc1ccccc1NC(=O)N(Cc1ccccc1)C(C)(C)C
inactive: [1] 12.2% | [2] 9.35% | [3] 30.4% | [4] -10.2% | [5] 19.3% | [6] 33.2%

CC1(C)C=Cc2c(cc(O)c3c(=O)c4cc(Cl)ccc4[nH]c23)O1
inactive: [1] -14.2% | [2] -42.4% | [3] -14.8% | [4] -18.1% | [5] -15% | [6] -12.1%

COc1cc2c(c(OC)c1OC)C(=O)[C@@H](O)[C@H]2N
inactive: [1] -10.4% | [2] -31.9% | [3] -13% | [4] -25.5% | [5] -23.8% | [6] -41.5%

COc1ccc2c(c1)CC[C@@H]1[C@@H]2CC[C@]2(C)[C@H](S)CC[C@@H]12
inactive: [1] -3.45% | [2] -15.7% | [3] 21.4% | [4] -41% | [5] 18.1% | [6] -7.3%

COc1ccc2[nH]c3c4c(c(C)cc3c2c1)OC(C)(C)C=C4
inactive: [1] 16.2% | [2] -5.75% | [3] -4.05% | [4] -43.3% | [5] -16.6% | [6] -6.15%

COC(=O)NN=C1C(C)(C)C(=O)C1(C)C
inactive: [1] -20.7% | [2] -21.8% | [3] -25.4% | [4] 6.05% | [5] -29.4% | [6] -20.1%

CN(C)CCCNc1cc[n+](C)c2cccc([N+](=O)[O-])c12
inactive: [1] 27.1% | [2] 15.4% | [3] 31.4% | [4] 20.4% | [5] 13.8% | [6] 27.3%

CC1(C)CC(=O)C(/C=N/C(=S)NCc2ccccc2)=C(O)C1
inactive: [1] -35.4% | [2] -49.1% | [3] -16% | [4] 14.4% | [5] -2.45% | [6] -20.8%

CCOC(=O)c1c2ccc(/C=C/c3ccccc3)ccc-2c(C(=O)OCC)c1N
inactive: [1] -16.6% | [2] -7.25% | [3] -23.9% | [4] 10.6% | [5] -32% | [6] -22.6%

NCCCN(CCO)CCO
inactive: [1] -42.5% | [2] -3.1% | [3] -27.9% | [4] -31.9% | [5] -28.5% | [6] -20.4%

From PubChem BioAssay (NCI)
